From PubChem BioAssay
Rows were chosen to be rich in hits. Some 1.5% of all compounds tested hit in one or more screens of this group.
BAP1 inh: human BAP1 deubiquitinase inhibition; Q92560; recombinant BAP1, Ub-AMC hydrolysis fluorescence kinetic; stronger effect = lower value; calls only at 20 µM; 72,000 tested, 0.48% active;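 active means activity remaining at or below 50% of control, provided the compound also passes the data quality filters; inactive means the rest, including low values that fail the filters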;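 further: 100% = DMSO wells rate and 0% = substrate alone blank rate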
PLAP activator: activates human placental alkaline phosphatase; P05187; purified PLAP enzyme, luminescent substrate read-out; stronger effect = higher value; activation fold at 20 µM; 96,000 tested, 1.2% active; in the data active means activation fold above about 2
sEH inhibitor: soluble epoxide hydrolase (human) inhibition. recombinant human sEH enzymatic activity assay. inhibition, % at 2 µM. 91,000 tested, 0.34% active. AID 707. P34913; in the data active means inhibition above about 80%
Target sequence (P34913 whole entry, looked up): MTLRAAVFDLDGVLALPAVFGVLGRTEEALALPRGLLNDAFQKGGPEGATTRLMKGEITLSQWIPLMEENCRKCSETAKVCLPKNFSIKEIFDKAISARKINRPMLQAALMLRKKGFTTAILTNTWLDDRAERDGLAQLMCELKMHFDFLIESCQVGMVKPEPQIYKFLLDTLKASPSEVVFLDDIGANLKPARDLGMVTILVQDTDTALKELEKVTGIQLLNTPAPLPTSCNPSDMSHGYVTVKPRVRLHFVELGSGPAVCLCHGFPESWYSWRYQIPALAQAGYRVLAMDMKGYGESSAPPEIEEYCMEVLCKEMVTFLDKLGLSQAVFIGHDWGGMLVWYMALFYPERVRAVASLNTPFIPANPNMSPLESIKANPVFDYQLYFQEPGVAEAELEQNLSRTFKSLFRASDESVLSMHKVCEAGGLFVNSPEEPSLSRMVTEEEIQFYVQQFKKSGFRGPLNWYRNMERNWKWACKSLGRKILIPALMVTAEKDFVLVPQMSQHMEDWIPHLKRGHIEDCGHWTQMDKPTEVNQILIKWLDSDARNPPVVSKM
sEH act: soluble epoxide hydrolase (human) activation. P34913. purified human sEH enzymatic activity, activator screen. activation, % at 2 µM. 91,000 tested, 0.04% active. AID 717; in the data active means activation above about 37%
Numbers without * were called inactive; i = inactive; / = no result given; + = active, no number.

SMILES	BAP1 inh	PLAP activator	sEH inhibitor	sEH act
O=C(NCc1ccc2c(c1)OCO2)C1CCN(Cc2cnn(-c3ccccc3)c2-n2cccc2)CC1	i	2.5*	84*	-84
CCOC(=O)CSc1nnc(CSc2nc3sc4c(c3c(=O)[nH]2)CCC4)n1-c1ccccc1	/	2*	0	-1
COc1cccc(NC(=S)NNC(=O)c2c([N+](=O)[O-])c(C)nn2C)c1	/	2.1*	6	-5
NNC(=O)c1cccc(COc2cccc(Br)c2)c1	/	0.9	82*	-81
Oc1ccc(-c2[nH]ncc2-c2ccc(Cl)cc2)c(O)c1	i	1.6	16	-16
CCC(Sc1nc(-c2ccccc2)c(C#N)c(=O)[nH]1)C(=O)Nc1cc(C)on1 (stereo unspecified)	i	1	/	/
N#C/C(=C(/O)COC(=O)c1ccc2c(c1)OCCO2)c1nc2ccccc2[nH]1	/	1.7	-3	3
CSc1ccccc1NC(=O)CN(C1CCCCC1)S(C)(=O)=O	/	2*	-1	0
CC(=O)N1c2ccc(N)cc2C(C)(c2ccccc2)CC1(C)C (stereo unspecified)	i	/	/	/
CCc1ccc(C(=O)CN(C#N)c2nc(C)cc(C)n2)cc1	/	2.7*	-4	2
Cc1nn(CCC(=O)NNC(=S)NCC(C)C)c(C)c1Br	/	2.5*	-3	5
COc1cc(NC(=O)c2ccco2)c(OC)cc1NC(=O)CCC(=O)Nc1cc(C)ccc1C	i	0.9	2	-1
COc1cc(-c2nnc(SC(C)C(=O)Nc3c(C)n(C)n(-c4ccccc4)c3=O)o2)cc(OC)c1OC (stereo unspecified)	/	2*	2	0
CCCOC(=O)c1ccc(Oc2c(-c3ccc(OCC)cc3O)n[nH]c2C)cc1	i	2.2*	6	-3
Clc1cccc(Nc2c3c(nc4ncnn24)CCC3)c1	i	2*	/	/
N#Cc1c(NC(=O)c2cccs2)sc2c1CCCC2	i	/	/	/
CC(=O)c1ccc(-n2nnnc2SCC(=O)Nc2cccc(NC(=O)c3ccco3)c2)cc1	/	0.9	28	-26
CC(C)CNC(=S)NNC(=O)c1ccc2c(c1)OCO2	/	1.7	2	0
CC(c1nnc(SCC(=O)N2CC(=O)Nc3ccccc32)n1Cc1ccccc1)N(C)C (stereo unspecified)	/	2*	8	-9
Cc1cc(=O)oc2c3c4c(cc12)OCCN4CCC3	/	/	-7	13
COc1cccc2sc(Nc3nnc(-c4ccc(F)cc4)o3)nc12	/	2.4*	/	/
COC(=O)/C=C1/S/C(=N/NC(=O)c2ccccc2)NC1=O	/	1.7	-2	4
CCc1cc(C(=O)Cc2ccc(F)cc2)c(O)cc1O	i	/	/	/
Cc1cc(NC(c2cccnc2)c2ccc3cccnc3c2O)no1 (stereo unspecified)	i	2.4*	0	1
CC(NC(=O)NC12CC3CC(CC(C3)C1)C2)C1CCCO1 (stereo unspecified)	/	/	90*	-90
SMILES	BAP1 inh	PLAP activator	sEH inhibitor	sEH act
CCOC(=O)c1sc(NC(=O)COc2cccc(Cl)c2)nc1C	i	/	/	/
Cc1ccc(NCc2nnc(SCC(=O)NCc3ccco3)n2CC2CCCO2)cc1Cl (stereo unspecified)	i	1.6	8	-9
C=CCN1C(=O)C(CC(=O)Nc2ccc(C)cc2)SC1=Nc1c(C)n(C)n(-c2ccccc2)c1=O (stereo unspecified)	/	2.1*	-17	17
CCC(C)(C)n1nnnc1CN1CCC(c2nc3ccc(C)cc3[nH]2)CC1	i	2.3*	5	-5
CCN1C(=O)NC(c2ccccc2[N+](=O)[O-])C(C(=O)OCCc2ccccc2)=C1C (stereo unspecified)	i	/	/	/
COc1cc(C2c3c(n[nH]c3C)C(=O)N2c2ccc(C)cc2)ccc1O (stereo unspecified)	i	2.2*	/	/
CC1CCCCC1NC(=O)COC(=O)c1ccc(S(=O)(=O)NCc2ccco2)cc1 (stereo unspecified)	/	0.8	79	-78
COc1ccc(C(=O)N=c2sc3cc(F)ccc3n2C)cc1OC	i	/	/	/
c1ccc(-c2n[nH]c(-c3ccccn3)n2)nc1	i	2.8*	8	-10
Oc1ccc(-c2[nH]ncc2Oc2ccccc2)c(O)c1O	i	/	/	/
c1ccc(C2CCCSC2)cc1 (stereo unspecified)	i	/	/	/
C/C(=N\NC(=O)c1ccccc1O)C1C(=O)c2ccccc2C1=O	/	2.1*	5	-6
Cc1ccc(OCCN2CCN(c3ncnc4sc(C)c(C)c34)CC2)cc1	/	2.2*	-1	2
COc1ccc(CN2C(=O)[C@@H]3C(c4ccc(F)cc4)=NO[C@@H]3C2=O)cc1	i	1	-40	38*
Cc1c(N=Cc2ccc(-c3ccccc3[N+](=O)[O-])o2)c(=O)n(-c2ccccc2)n1C	i	/	/	/
COc1ccc(OC)c(NC(=O)c2c(NC(=O)CNCc3ccco3)sc3c2CCC3)c1	i	1.6	2	-1
Cc1cc2nc(C3CCN(Cc4nnnn4Cc4ccccc4)CC3)[nH]c2cc1C	/	2.4*	15	-12
COc1ccc2nc(NC(=O)c3ccc(S(=O)(=O)N4CCc5ccccc54)cc3)sc2c1	i	/	/	/
O=C(O)c1ccc(-n2c(-c3cc(-c4ccco4)[nH]n3)n[nH]c2=S)cc1	/	0.9	4	-1
COc1ccc(Nc2ncnc3nc[nH]c23)cc1OC	i	2*	/	/
CC(C)COC(=O)c1ccc(N2C(=O)c3cccc([N+](=O)[O-])c3C2=O)cc1	i	/	/	/
O=C(COc1ccc(Cl)cc1Cl)NNC(=S)Nc1ccc(F)cc1	/	1.1	28	-28
CCOC(=O)Cn1c(=O)oc2cc(S(=O)(=O)NCc3ccccn3)ccc21	i	2*	18	-18
O=C(Nc1ccncc1)c1ccccc1Br	i	/	/	/
CCCCCC(=O)Nc1ccc2oc(-c3cncc(Br)c3)nc2c1	/	1.1	82*	-82
SMILES	BAP1 inh	PLAP activator	sEH inhibitor	sEH act
O=C(Nc1ccc2c(c1)OCCO2)NC1CCCCC1	i	0.8	89*	-89
COc1cccc(NC(=O)c2nn(C)cc2Br)c1	i	/	1	5
O=C1CC(c2ccco2)CC(O)=C1C=Nc1ccc(Br)cc1 (stereo unspecified)	/	0.7	20	-21
CCOC(=O)CSc1nc2ccccc2c(=O)n1CC1CCC(C(=O)NCc2ccco2)CC1 (stereo unspecified)	i	1.2	82*	-82
O=C(Nc1nccs1)c1cccc(Oc2ccc([N+](=O)[O-])cc2)c1	i	/	/	/
CC(C)n1c(SCCO)nc2c1c(=O)[nH]c(=O)n2C	i	/	/	/
CCOC(=O)c1c2n(c3c(NCc4ccccc4)ncnc13)CCCC2	i	2.5*	1	-3
Cn1c(-c2ccccc2)cnc1SCc1nc2ccccc2c(=O)[nH]1	i	2.5*	-1	-3
Cc1ccccc1OCC(=O)NCc1ccncc1	i	/	/	/
O=C(NNC(=O)C1CCCO1)c1ccc(Cl)cc1 (stereo unspecified)	/	2.2*	1	1
COc1ccc(-n2cnc3cc(NCc4ccc(Br)cc4)ccc32)cc1	i	/	/	/
Cc1ccc(C)c(NC(=S)NNC(=O)c2sccc2C)c1	/	2.6*	1	1
O=C(COc1c(F)c(F)c(C(F)(F)F)c(F)c1F)Nc1ccc(N2CCOCC2)c(Cl)c1	i	1.1	83*	-83
O=C(CSc1nc2ccc([N+](=O)[O-])cc2[nH]1)c1ccc2ccccc2c1	/	0.9	6	-3
Cc1cc(C(=O)NNC(=S)NCC(C)C)no1	/	1.8	8	-7
O=C(/C=C/c1ccccc1)NNC(=O)c1cccc(Cl)c1	/	1	7	-8
CCS(=O)(=O)N1Cc2ccccc2CC1C(=O)Nc1nc2ccccc2[nH]1 (stereo unspecified)	i	2.4*	/	/
